Screening results: PubChem, National Center for Advancing Translational Sciences (NCATS)
Hits are enriched below; roughly 8.3% of the tested compounds scored in any of these assays.
SW480 rerep: DNA re-replication induction in SW480 cells; SW480 DNA re-replication, Hoechst DNA content imaging, 48 h; Potency, µM (titrated, usually from 46.1 µM), without a hit: top-dose re-replication activation, most hits filed as activators; hit rate 1.8% among 340,000; AID 624297; also: potency is read from the fitted curve at half-maximal effect; % of control where 0% means no effect; nearly all actives have a fitted effect of over 55% in size
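First, 250 cells per well were seeded. Next, compound or vehicle (23 nL) was pinned in, plates sat 48 hr at 37 C. Finally Hoechst was added for 40 min before fluorescence scanning.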
Gal4-VP16 FLuc: counter-screen for ROR gamma inhibitors: Gal4-VP16 reporter | AID 2546 | Drosophila S2 Gal4-VP16 UAS-luciferase, luminescence, 20 h | Potency, µM (doses to about 53.6 µM), without a hit: at the highest dose activity, negative = inhibition, usual class: inhibitors | hit rate 3.5% among 310,000;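 also: Gal4-VP16 expression switched on by copper sulfate through the metallothionein promoter; potency is read from the fitted curve at half-maximal effect; % is scaled to controls: 0 for no effect and ±100 for the full control effect; nearly all actives have a fitted effect of over 50% in size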
Chronic BCR inh: inhibitors of chronic active B-cell receptor signaling | Potency, µM (doses to about 46.1 µM), for the others: top-dose activity change, negative = inhibition, usual class: inhibitors | ABC-DLBCL IkBa-CBG/CBR reporter, luminescence ratio, 4 h | hit rate 0.05% among 340,000 | AID 493014; active = well fitted inhibition curve with a large enough effect in the signal ratio, with a control signal flat, not every such curve was filed as active; inconclusive = small, poorly fitted or top-dose-only effect, or effect the other way, or a change in a side signal; the % refers to the signal ratio;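 also: potency is read from the fitted curve at half-maximal effect; plate controls were basal doxycycline-induced cells for no effect and cells given 10 µM MG132 for full effect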
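Compounds up to 46 uM were incubated four hours with TMD8 cells whose green CBG68 luciferase is fused to IkappaBalpha; red CBR luminescence normalised the signal, and concentration-effect curves were fitted to fusion, red and ratio data.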
RORgamma inh: ROR gamma (mouse) transcription inhibition. P51450. Drosophila S2 Gal4-RORgamma UAS-luciferase reporter, 20 h. Potency, µM (series often up to 53.6 µM), for inactives: top-dose activity change, negative = inhibition, most hits filed as inhibitors. hit rate 5.4% among 310,000; also: potency is read from the fitted curve at half-maximal effect; % is scaled to controls: 0 for no effect and ±100 for the full control effect; nearly all actives have a fitted effect of over 60% in size
Target sequence (P51450 whole entry, looked up, the tested form may be a part): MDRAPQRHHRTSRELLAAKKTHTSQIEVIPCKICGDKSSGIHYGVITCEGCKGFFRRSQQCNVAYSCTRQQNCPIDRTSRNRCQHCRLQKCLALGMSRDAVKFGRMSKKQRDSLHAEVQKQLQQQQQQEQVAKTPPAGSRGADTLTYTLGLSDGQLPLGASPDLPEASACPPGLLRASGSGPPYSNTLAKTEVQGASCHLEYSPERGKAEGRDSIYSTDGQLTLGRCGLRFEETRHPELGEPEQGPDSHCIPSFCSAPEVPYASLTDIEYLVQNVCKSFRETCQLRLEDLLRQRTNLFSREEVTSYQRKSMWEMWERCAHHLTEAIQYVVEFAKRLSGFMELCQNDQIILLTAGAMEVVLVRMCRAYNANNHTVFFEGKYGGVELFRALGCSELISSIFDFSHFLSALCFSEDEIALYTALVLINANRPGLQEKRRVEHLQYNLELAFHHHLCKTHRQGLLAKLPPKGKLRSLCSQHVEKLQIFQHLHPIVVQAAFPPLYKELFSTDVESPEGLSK
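Luciferase reporter read in Schneider cells carrying Gal4-RORγ (mouse) and UAS-Photinus luciferase; cells given compound 1 h before 700 uM copper sulfate induction, then incubated 20 h at ambient temperature.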
Giardia kill: kills Giardia lamblia; Giardia lamblia trophozoite viability; activity change, % at 7.66 µM, hits read low; hit rate 0.15% among 340,000; AID 540267; in the data active = activity change below about -80%; inconclusive = between about -30% and that limit;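 also: parasites exposed to compound for two days anaerobically before the ATP read; % is scaled to controls: 0 for no effect and ±100 for the full control effect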
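Anaerobic 48 hrs incubation at 37 deg C of 100 trophozoites/well with test compounds; ATPLite 1-Step luminescence, 15-30 min RT, reports cellular ATP as viability.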
MCF10A rerep: induces DNA re-replication in MCF 10a normal breast cells; MCF 10A DNA re-replication, Hoechst nuclear intensity, 48 h; Potency, µM (series often up to 46.1 µM), without a hit: at the highest dose activity, positive = re-replication, hits mostly activators; hit rate 2.9% among 350,000; AID 624296; also: potency is read from the fitted curve at half-maximal effect; % of control where 0% means no effect; nearly all actives have a fitted effect of over 50% in size
Active calls of the source: *; ? = inconclusive; / = no result shown; [ ] = remark or other dose. Unless noted, calls follow the shape of the dose curve; as a rule, active = well fitted curve in the direction sought with a large enough effect; inconclusive = small, poorly fitted or top-dose-only effect, or another doubt; inactive = no such curve, though single readings can be large; an effect the other way counts as inactive or inconclusive.

SMILES | SW480 rerep | Gal4-VP16 FLuc | Chronic BCR inh | RORgamma inh | Giardia kill | MCF10A rerep
Cc1ccc(NC(=S)C2=C(O)c3sccc3N(C)S2(=O)=O)cc1 | -11% | 16µM* | ? | 13µM* | 0 | 1%
O=C(N/N=C/c1ccc(N2CCOCC2)cc1)c1ccc(O)cc1 | -22% | ? | ? | 4.5µM* | 23 | 3%
COc1cc(C(=O)N/N=C/c2ccc(OC(=O)c3ccccc3)c(OC)c2)ccc1O | 21µM* | -14% | ? | 38% | 29 | -31%
COC(=O)CSc1nc2cc3c(cc2cc1C)OCO3 | -8% | 4% | -5% | 21% | 48 | 3%
Cc1ccccc1OCC(=O)NC(=S)Nc1ccccc1N1CCN(S(C)(=O)=O)CC1 | 10% | ? | -3% | 10µM* | -2 | -5%
O=C(Nc1nnc(CSCc2ccc(Cl)cc2)s1)c1cccc([N+](=O)[O-])c1 | -1% | 10µM* | ? | 11µM* | -19 | 26%
COc1ccc2c(C#CCCO)c(-c3ccc(S(C)(=O)=O)cc3)sc2c1 | ? | / | ? | / | 1 | 21µM*
Cc1cccc(C(=O)NC(=S)Nc2ccc(Cc3ccncc3)cc2)c1 | 12% | ? | ? | 16µM* | -9 | ?
C/C(=N\Nc1nc2ccccc2[nH]1)c1ccc([N+](=O)[O-])cc1 | 26% | -13% | 1% | ? | 3 | 5%
COc1ccc(NC(=O)N2CCCC3(CCN(C(=O)c4ccco4)CC3)C2)cc1 | / | -6% | / | 20% | / | /
Cc1ccccc1C(=O)NCC(=O)NNC(=S)NC(=O)c1ccccc1C | -697% | ? | 0% | 5.6µM* | 5 | 13%
Cc1cc(C)c(NC(=O)/C(=C/c2ccco2)c2ccccc2)c(C)c1 | -7%[9.22 µM] | 5% | 14% | 6% | -4 | 1%
COC(=O)[C@@]1(Cc2ccc(OC)cc2)[C@H]2c3cc(C(=O)N(C)C)n(Cc4nc5ccccc5[nH]4)c3C[C@H]2CN1C(=O)c1ccccc1 | / | -19% | / | 40% | / | /
CCN(CC)CCn1c(C)nc2ccccc21 | ? | 0% | -6% | -27% | 13 | -1%
Cc1ccc(S(=O)(=O)c2c(C)nn(C(C)(C)C)c2OC(=O)c2ccc(Br)o2)cc1 | -2% | ? | 1% | ? | -21 | ?
CC12COC3(C(=O)Nc4ccccc4F)CC1CCC32C (stereo not drawn) | -1% | -2%[10 µM] | 4% | 10µM* | 4 | 13%
S=C(c1ccc(N2CCCC2)cc1)N1CCCCC1 | -18% | ? | 0% | 8.9µM* | -7 | -6%
Cc1ccc(N2C(=O)C3C4C=CC(CNC(=S)Nc5ccc(F)cc5)(O4)C3C2=O)cc1 (stereo not drawn) | ? | 4µM* | -11% | 4.5µM* | 9 | ?
Cc1cc(C)nc(NC2=NCCN2C(=O)NC2CCCCC2)n1 | 0% | 12% | 6% | -28% | 0 | 1%
O=C(NCc1ccco1)C1CCCN(c2ncnc3c2nc2n3CCCCC2)C1 (stereo not drawn) | 2% | 1% | 0% | 10% | -14 | ?
N=c1sccn1CC(=O)Nc1ccc(Cl)cc1[N+](=O)[O-] | 0% | -4% | 1% | 16% | -2 | -10%
O=C1C=CC2=C3c4cc(O)c(O)cc4C[C@]3(O)COC2=C1 | / | -11% | / | ? | / | /
Cc1ccc2cc3c(N)c4c(C)ccc(C)c4nc3nc2c1 | -24% | -2% | ? | -18% | 16 | ?
COC(=O)C(=Cc1ccc(-c2ccsc2C(=O)OC)o1)C(=O)OC | 5.8µM* | -8% | ? | ? | 15 | 26µM*
CN(Cc1ccccc1)C(=O)c1ccco1 | -4% | -9% | -5% | 7% | 11 | 0%
Cn1ncc2c(Nc3ccccc3Cl)nc(Nc3ccccc3Cl)nc21 | 23% | ? | 28% | -18% | 1 | 18µM*
C=CCn1nc([N+](=O)[O-])nc1Sc1cccc2cccnc12 | 3.3µM* | ? | ? | 8.9µM* | -3 | ?
